Source: PubChem
The list is not random: actives were taken first. Their share in the collection is about 0.93%.
TRHR enhancer: allosteric enhancers of human TRH receptor; TRHR cells, fluo-8 calcium fluorescence, EC20 TRH enhancement; enhancement, % at 2 µM; P34981; 0.66% of 360,000 active; in the data active = enhancement above about 30%; note: 0% is about no effect
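Enhancer read-out: after compound pinning and an initial kinetic agonist-mode read, an EC20 of TRH (10 nM final) was injected and fluo-8 calcium signal (Ex 480/Em 530) followed at 1 s/cycle for 100 cycles in TRHR-expressing cells.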
PTHR1 ag: PTHR1 (human) receptor agonism; Q03431; HEK293 GP2 PTHR1 cells, GloSensor cAMP luminescence, 1 h; Potency, µM (titrated, usually from 115 µM), without a hit: at the highest dose activation, usual class: activators; 0.075% of 410,000 active; note: potency is the fitted concentration of half-maximal effect; nearly all actives have a fitted effect of over 55% in size
Target sequence (Q03431 whole entry, looked up): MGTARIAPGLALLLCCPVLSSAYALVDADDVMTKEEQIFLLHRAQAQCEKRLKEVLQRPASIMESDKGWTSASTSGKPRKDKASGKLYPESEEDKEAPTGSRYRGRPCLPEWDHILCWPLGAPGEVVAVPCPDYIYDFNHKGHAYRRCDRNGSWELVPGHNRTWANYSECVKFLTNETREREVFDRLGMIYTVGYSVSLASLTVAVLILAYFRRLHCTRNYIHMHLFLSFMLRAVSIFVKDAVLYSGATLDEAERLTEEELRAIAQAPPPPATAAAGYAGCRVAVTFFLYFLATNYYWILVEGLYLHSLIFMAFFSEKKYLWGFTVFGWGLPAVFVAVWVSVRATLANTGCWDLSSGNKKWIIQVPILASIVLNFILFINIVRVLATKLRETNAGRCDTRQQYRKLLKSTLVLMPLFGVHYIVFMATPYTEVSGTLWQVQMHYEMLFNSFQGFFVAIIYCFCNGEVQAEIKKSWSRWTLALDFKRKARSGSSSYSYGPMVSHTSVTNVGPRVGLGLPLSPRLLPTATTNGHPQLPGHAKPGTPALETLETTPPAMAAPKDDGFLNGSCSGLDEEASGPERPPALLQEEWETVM
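HEK-293-derived GP2 cells expressing PTHR1 and a GloSensor cAMP reporter, 3,000/well, plated overnight, given luciferin plus IBMX (each 0.5 mM as added) for 1 h at 37 °C, then compound for 1 h at 37 °C. Luminescence was read after 15 min at room temperature.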
TRPML1 inh: blocks the human TRPML1 channel | Q9GZU1 | TRPML1-inducible cells, Ca2+ dye fluorescence, FDSS; active compounds read low; inhibition of EC80 agonist-evoked calcium signal | activity change, negative = inhibition, % (no concentration beside the values) | 0.02% of 390,000 active; in the data active = activity change below about -50%; inconclusive = between about -30% and that limit;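 note: stimulus is agonist 54-4 at its EC80 concentration; % is set by controls: 0 for no effect and ±100 for the full control effect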
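Calcium fluorescence in TRPML1-DL cells induced overnight with Tet: a 110 s read after compound pin addition, then a 110 s antagonist read after challenge with 54-4 at 4 uM final (EC80).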
GLP1R cytotox: cytotoxicity in counter-screen for GLP-1R inverse agonists; HEK293 cAMP-luciferase reporter cells, luminescence, 24 h; 0.13% of 410,000 active; Potency, µM (top dose mostly 38.3 µM), for the others: top-dose activity change, negative = inhibition, most hits filed as inhibitors;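 note: loss of luciferase light is scored as toxicity; potency is the fitted concentration of half-maximal effect; % is set by controls: 0 for no effect and ±100 for the full control effect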
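A 23 nL compound transfer followed 12 hours of cell culture at 37 deg C; exposure then lasted 24 hr. Luciferase assay detection reagent was dispensed and plates read for luminescence after a 12 min room-temperature wait.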
TRHR ag: TRH receptor (human) agonism; P34981; TRHR cells, calcium flux fluo-8, FDSS agonist mode; activation, % at 2 µM; 0.18% of 360,000 active; in the data active = activation above about 30%; note: 0% is about no effect
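TRHR-expressing cells, plated overnight in medium with 10% serum, were loaded with fluo-8 calcium dye at room temperature. After a 10 s baseline, library compound was pin-added and calcium release was recorded kinetically (ex 480/em 530) as agonist response.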
TRPML1 agonist: agonists of human TRPML1 channel; Q9GZU1; TRPML1-expressing cells, Ca2+ dye fluorescence, FDSS; activation, % (no concentration beside the values); 0.12% of 410,000 active; AID 624414; in the data active = activation above about 50%; inconclusive = mostly about 30% to 49%; note: 0% is about no effect
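Cells: TRPML1-DL, 1X Tet inducer, ~16 h at 37 degrees C/5% CO2. Dye: ABD Ca8 no-wash + quencher, 45-90 min RT. Read: 10 s baseline, compound add, 110 s agonist phase; 54-4 EC80 (4uM final), 110 s antagonist phase.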
Starred values were filed as active, the others as inactive; i = inactive; ? = inconclusive; · = no result shown; [ ] = remark or other dose. Unless noted, calls come from the whole dose curve; as a rule, active = well fitted curve in the direction sought with a large enough effect; inconclusive = small, poorly fitted or top-dose-only effect, or another doubt; inactive = no such curve, though single readings can be large; an effect the other way counts as inactive or inconclusive.

SMILES | TRHR enhancer | PTHR1 ag | TRPML1 inh | GLP1R cytotox | TRHR ag | TRPML1 agonist
CCN(CC)c1ccc2cc(-c3nnc(Nc4ccc(C)cc4)s3)c(=O)oc2c1 | -17.2 | i | -28.3 | 23.9% | 159.5* | 67.1*
COc1ccccc1NS(=O)(=O)c1cccc(C(=O)NC2CCN(Cc3ccccc3)CC2)c1 | -5.3 | -76.0% | 3.9 | -4.4% | -0.3 | 0.7
Cc1cc(C)cc(OCCn2ccnc2)c1 | 35.1* | i | -1.1 | -0.9% | 0.0 | -0.1
N#CN1CCC(N[S+](=O)([O-])c2cccc(F)c2)CC1 | 5.7 | · | · | · | -1.1 | ·
COc1cc(/C=C(\C#N)c2ccccn2)ccc1OCc1ccccc1Cl | 1.7 | -12.0% | -9.2 | 17.6% | 1.6 | 0.7
Oc1c(N=Nc2ccccn2)ccc2ccccc12 | -2.4 | -32.0% | 21.0 | 5.01µM* | 2.1 | 2.5
O=C1S/C(=C\c2ccc(N3CCOCC3)o2)C(=O)N1c1ccccc1 | 9.3 | -24.6% | -4.5 | -11.7% | 63.4* | 56.7*
Cc1ccc2oc(C(=O)Nc3ccc(S(=O)(=O)N(C)Cc4ccccc4)cc3)cc(=O)c2c1 | 2.7 | -4.9% | 4.4 | 0.4% | 0.5 | -0.3
COc1ccc(N2C(=O)CC(Cc3ccccc3)C2=O)cc1 (centres undefined) | 1.9 | -5.4%[57.5 µM] | -5.5 | 5.3% | 0.0 | -0.7
CCN(CC)c1cc(C)c(/C=C/c2ccnc3ccccc23)cc1C | · | · | · | · | · | 19.0
CNC(=O)c1ccc2nc(-c3cccc(C)c3)c(-c3cccc(C)c3)nc2c1 | · | · | · | · | · | -1.0
CN(C)c1ccc(C(=C2c3ccccc3-c3ccccc32)c2ccc(N(C)C)cc2)cc1 | · | · | · | · | · | 0.0
CC[n+]1ccc(/C=C/c2c[nH]c3ccccc23)cc1 | 1.9 | i | -29.1 | -27.0% | 16.6 | 5.9
COc1cc(/C=N/NC(=O)c2cccnc2)ccc1OCC(=O)N1CCOCC1 | 33.5* | -24.9% | -11.8 | -6.4% | 0.3 | -0.4
CC(=O)Nc1ccc(NC(=O)CSC2=NCCS2)cc1 | -1.2 | i | -12.9 | 0.1% | -0.1 | 0.5
CN(C1CCS(=O)(=O)C1)S(=O)(=O)c1ccccc1 (centres undefined) | 30.2* | i | 11.8 | -12.2% | -0.6 | 0.9
CN1CCN(Cc2c(O)ccc3occ(C(=O)c4ccccc4)c23)CC1 | 28.0 | i | 18.0 | 3.16µM* | 0.1 | 0.3
Cc1ccc(S(=O)(=O)Nc2ncnc3sc(C)c(C)c23)cc1 | -1.4 | -24.3% | 2.4 | -18.1% | 0.0 | 0.6
Cc1ccc(-c2nnn(C/C(N)=N/O)n2)cc1 | 35.8* | i | -7.4 | -8.1% | 3.9 | -0.4
COCC1CCCN(Cc2cn(-c3ccccc3F)nc2-c2cc(C)sc2C)C1 (centres undefined) | 32.0* | -12.3% | -1.6 | -21.4% | 0.6 | -0.4
O=C(NC1CCN(Cc2ccccc2)C1)c1cc(COc2ccc(F)cc2F)on1 (centres undefined) | 31.0* | -6.9% | 24.8 | 0.7% | -0.1 | 0.7
C=CCn1c(-c2csc(-c3ccc(Cl)cc3)n2)n[nH]c1=S | -5.9 | 13.6%[57.5 µM] | 75.4 | 3.55µM* | -1.3 | 0.5
COc1ccc(-c2ccccc2C2C3C=CCCC3(C)C(=O)N2Cc2ccccc2)cc1 (centres undefined) | · | · | -1.9 | · | · | 1.4
O=C(CSc1nc(-c2ccccc2)c(-c2ccccc2)o1)Nc1nnc(-c2ccccc2)s1 | 50.1* | i | 10.0 | -5.5% | 0.2 | -0.1
Cc1cnn(-c2cc(N/N=C/c3cccc(F)c3)ncn2)c1 | 35.8* | i | 22.3 | 4.9%[1.53 µM] | -3.2 | 0.9
SMILES | TRHR enhancer | PTHR1 ag | TRPML1 inh | GLP1R cytotox | TRHR ag | TRPML1 agonist
COc1ccc(-c2nnc(SCC(=O)NC3CCCC3)nc2-c2ccc(OC)c(OC)c2)cc1OC | 33.4* | i | -2.9 | 0.2% | -0.1 | 1.4
CN(C)S(=O)(=O)c1ccc(N2CCCC2)c(C(=O)NCc2ccc(Cl)cc2)c1 | -14.9 | i | -0.7 | -30.0% | -0.7 | 74.6*
CN(C)c1ccc(/C=C/c2cc[n+]([O-])c3ccccc23)cc1 | · | · | · | · | · | 0.1
COc1ccc(CNc2nc3c(-c4ccc(C)cc4)nnn3c3ccccc23)cc1 | 43.9* | i | 5.8 | 1.9% | 0.2 | -0.9
CC(=O)Nc1ccc(N=Cc2c(O)c(C(=O)Nc3ccccc3)cc3ccccc23)cc1 | -0.6 | -42.1% | 13.5 | -18.6% | 108.7* | 29.9
Nc1cccc(CP(=O)(c2ccccc2)c2ccccc2)c1 | 31.4* | i | 6.8 | 3.5% | 0.3 | 2.1
O=C(CCN1C(=O)/C(=C/C=C/c2ccccc2)SC1=S)Nc1cccnc1 | -0.9 | -4.6% | -11.8 | -25.8% | 0.2 | 0.6
CCC1CC=CC2C1C(=O)N(Cc1ccccc1)C2c1ccc(OC)c(Cl)c1 (centres undefined) | · | · | 81.3 | · | · | 3.8
CCSCCOC(=O)C1=C(C)NC(=O)NC1c1ccc2c(c1)OCO2 (centres undefined) | 36.6* | -8.0% | 9.7 | 1.8% | -0.2 | -0.9
Cc1cc2oc(=O)cc(CN3CCN(Cc4ccccc4)CC3)c2cc1Cl | -3.8 | i | 18.8 | 7.7% | -0.3 | -1.2
O=C(Nc1cc([N+](=O)[O-])ccc1O)c1ccc2c(c1)C(=O)N(Cc1ccco1)C2=O | 39.0* | ? | -10.8 | -25.2% | -0.3 | 0.2
CCNc1nc(Oc2ccc(=O)[nH]n2)nc(SC)n1 | 31.6* | i | 6.5 | -8.8% | 0.2 | -0.6
Cc1ccc2[nH]c(O)c(N=NC(N)=S)c2c1 | -7.2 | ? | -6.3 | 17.5% | 0.1 | -0.6
Cc1ccc(-n2[nH]c(C)c(/C=N/NC(=O)c3ccc([N+](=O)[O-])cc3)c2=O)c(C)c1 | 50.2* | · | · | · | -0.2 | ·
C=C(C)C(=O)OCC(=O)NCc1ccccc1 | -2.9 | 21.9% | 14.1 | 11.2µM* | 1.6 | 2.6
CCCCCn1ccc(=N)cc1 | 36.0* | -29.2%[57.5 µM] | 9.6 | 5.2% | -0.2 | 0.0
CCOC(=O)c1ccc(-n2c(CN3CCN(CCO)CC3)nc3ccc([N+](=O)[O-])cc3c2=O)cc1 | 37.4* | -1.2% | 3.9 | 0.8% | -0.2 | -0.5
CC(=O)Nc1ccc(N(C(=O)c2ccco2)C(C(=O)NC2CCCC2)c2ccc(N3CCOCC3)cc2)cc1 (centres undefined) | 35.2* | i | -5.3 | -11.6% | 0.1 | 0.5
O=S(=O)(c1ccc(OC(F)(F)F)cc1)N1CCN(c2nc(-c3cccs3)nc3ccccc23)CC1 | · | · | · | · | · | -0.3
O=[N+]([O-])c1ccc(S(=O)(=O)Nc2nc3ccccc3nc2Nc2ccccc2)cc1 | -5.4 | -40.4% | -0.3 | 12.6% | 0.3 | 51.7*
COc1cc(C(=O)Nc2cccc(-c3nncn3C)c2)cc(OC)c1OC | 33.9* | i | 4.5 | 15.2% | -0.2 | -0.4
Cc1ccc(S(=O)(=O)c2nnn3c2nc(NCc2cccs2)c2sccc23)cc1 | 2.6 | -26.2% | -5.8 | -2.9% | 0.0 | 0.5
Clc1ccc(C2=Nn3c(nnc3-c3n[nH]c4c3CCC4)SC2)cc1Cl | 35.5* | -19.5%[57.5 µM] | 8.6 | ? | 0.3 | 1.5
CCSc1cc(N2CCCC2)nc(-c2ccc(C)cc2)n1 | 3.3 | i | 5.2 | 0.7% | -0.6 | 0.8
